{"source": "PubChem BioAssay (NCATS)", "note": "Inconclusive results are not listed. Entries that show only a call come without a potency. The source made the active and inactive calls. Calls come from the whole dose curve; as a rule, active = well fitted inhibition curve with a large enough effect; inconclusive = small, poorly fitted or top-dose-only effect; inactive = flat fitted curve, though single readings scatter. Potency is the fitted concentration of half-maximal effect."}
{"test_system": "W2", "test": "qHTS profiling for inhibitors of Plasmodium falciparum proliferation (AID 504749); note: nearly all actives have a fitted effect of over 60% in size", "conditions": "P. falciparum in erythrocytes, SYBR Green DNA, 72 h; series mostly up to 28.7 µM", "from_the_text": "NIH National Institute of Allergy and Infectious Diseases [NIAID] NIH Chemical Genomics Center [NCGC] MLPCN Grant: None Assay Provider: Xinzhuan Su, NIAID NCGC Assay Overview: Plasmodium falciparum is a virulent malarial parasite that kills 1-2 million people worldwide each year. Transmitted by mosquitoes, the sporozoite form of the parasite enters the blood stream to infect hepatocytes, where they become merozoites that infect red blood cells (erythrocytes). Within erythrocytes, merozoites begin a […] cycle of growth and division, after which the parasite is released to infect new red blood cells. Gametocytes, which form within erythrocytes as well, circulate in the bloodstream and are ingested by the mosquito, thereby completing the life cycle. To profile malarial isolates for differential chemical responses and to identify inhibitors of malarial growth, an assay that measures P. falciparum growth and replication within erythrocytes was employed. This assay uses a DNA binding fluorescent dye (SYBR Green) to detect parasite DNA following cell lysis. Because mature erythrocytes lack DNA, only Plasmodium-derived DNA is detected.\nNCGC Assay Protocol Summary: The SYBR Green viability assay was adapted from a method described previously (Plouffe et al., 2008). For screening 3 ul culture medium was dispensed into 1536 well black clear bottom plates (Aurora Biotechnologies) using a Multidrop Combi (Thermo Fisher Scientific Inc.), 23 nL compounds in DMSO were added by a pin tool (Kalypsys), and 5 ul of erythrocytes infected with P. falciparum (0.3% parasitemia, 2.5% hematocrit final concentration) were added. The plates were incubated at 37 C in a humidified incubator in 5% CO2 for 72 h, and 2 ul lysis buffer (20 mM Tris HCl, 10 mM EDTA, 0.16% saponin, 1.6% triton X, 10X SYBR Green I supplied as 10,000X […] by Invitrogen) was added to each well. The plates were mixed for 25 sec with gentle shaking and incubated overnight at room temperature in the dark. The following morning, fluorescence intensity at 485(14) nm excitation and 535(25) nm emission wavelengths was measured on an EnVision (Perkin Elmer) plate reader. Plate reads were normalized relative to the control inhibitor (0.29 uM artemisinin) and vehicle (DMSO) wells present on each plate and then corrected by an algorithm using vehicle-only control plates at the beginning and end of the compound plate stack."}
{"molecule": "Nc1nc(O)c(-c2ccccc2)o1", "Potency": "inactive"}
{"molecule": "CC(=O)Oc1ccc2c3c1OC1[C@@H](OC(C)=O)C=C[C@H]4[C@H](C2)N(C)CC[C@]314", "note": "(stereo partly specified)", "Potency": "inactive"}
{"molecule": "CC(=O)O[C@H]1C[C@H](O[C@H]2[C@@H](O)CC(O[C@H]3[C@@H](O)C[C@H](O[C@H]4CC[C@@]5(C)[C@H](CC[C@@H]6[C@@H]5CC[C@]5(C)[C@@H](C7=CC(=O)OC7)CC[C@]65O)C4)O[C@@H]3C)O[C@@H]2C)O[C@H](C)[C@H]1O[C@@H]1O[C@H](CO)[C@@H](O)[C@H](O)[C@H]1O", "note": "(stereo partly specified)", "Potency": "inactive"}
{"molecule": "C#C[C@]1(O)CC[C@H]2[C@@H]3CCC4=CC(=O)CCC4(C)[C@H]3CCC21C", "note": "(stereo partly specified)", "Potency": "inactive"}
{"molecule": "CCOC(=O)c1cncn1[C@@H](C)c1ccccc1", "Potency": "1.81 µM (active)"}
{"molecule": "CC1(C)S[C@@H]2[C@H](N)C(=O)N2C1C(=O)O", "note": "(stereo partly specified)", "Potency": "inactive"}
{"molecule": "C[C@]12CCC3C(CCC4=C(Cl)C(=O)CC[C@@]43C)C1CCC2O", "note": "(stereo partly specified)", "Potency": "inactive"}
{"molecule": "CCCCCC(O)C1C(=O)OC(C)C(O)\\C=C/C=C\\C=C/C=C\\C=C(\\C)C(O)C(O)C(O)CC(O)CC(O)CC(O)CC(O)CC1O", "note": "(stereo unspecified)", "Potency": "inactive"}
{"molecule": "CCC(=O)OC1(c2ccccc2)CCN(C)CC1C", "note": "(stereo unspecified)", "Potency": "3.79 µM (active)"}
{"molecule": "C=C1Nc2ccccc2C(=O)N1c1ccccc1C", "Potency": "inactive"}
{"molecule": "CCCN1CCCC2Cc3nc(N)ncc3CC21", "note": "(stereo unspecified)", "Potency": "inactive"}
{"molecule": "C#CC1(O)C=CC2C3CCC4=CC(=O)CCC4C3CCC21CC", "note": "(stereo unspecified)", "Potency": "6.01 µM (active)"}
{"molecule": "CCC/C=C/C=C/C(=O)OC1/C(=C/C(=O)OC)CC2CC(C(C)O)OC(=O)CC(O)CC3CC(OC(C)=O)C(C)(C)C(O)(CC4C/C(=C/C(=O)OC)CC(/C=C\\C(C)(C)C1(O)O2)O4)O3", "note": "(stereo unspecified)", "Potency": "0.953 µM (active)"}
{"molecule": "OCC(O)[C@H]1O[C@@H]2O[C@H](C(Cl)(Cl)Cl)O[C@@H]2[C@H]1O", "note": "(stereo partly specified)", "Potency": "inactive"}
{"molecule": "O=C1CC2OCC=C3CN4CC[C@]56c7ccccc7N1C5C2[C@H]3C[C@H]46", "note": "(stereo partly specified)", "Potency": "3.38 µM (active)"}
{"molecule": "C=CC[N+]1(C)CCC23c4c5ccc(O)c4O[C@H]2C(=O)CC[C@@]3(O)C1C5", "note": "(stereo partly specified)", "Potency": "inactive"}
{"molecule": "CN(C)[C@@H](Cc1ccccc1)c1ccccc1", "Potency": "4.78 µM (active)"}
{"molecule": "[S]=[Sb][S][Sb]=[S]", "Potency": "inactive"}
{"molecule": "COC(=O)C1C(OC(=O)c2ccccc2)CC2CCC1N2C", "note": "(stereo unspecified)", "Potency": "inactive"}
{"molecule": "CN1C2CCC1C(C(=O)O)C(OC(=O)c1ccccc1)C2", "note": "(stereo unspecified)", "Potency": "inactive"}
{"molecule": "CC(CO)NC(=O)C1C=C2c3cccc4[nH]cc(c34)CC2N(C)C1", "note": "(stereo unspecified)", "Potency": "inactive"}
{"molecule": "C[C@@H](N)[C@@H](O)c1ccc(O)c(O)c1", "Potency": "inactive"}
{"molecule": "COc1ccc2c3c1O[C@H]1[C@@H](O)C=C[C@H]4C(C2)NCCC341", "note": "(stereo partly specified)", "Potency": "inactive"}
{"molecule": "CCN(CC)C(=O)N[C@@H]1C=C2c3cccc4[nH]cc(c34)C[C@H]2N(C)C1", "Potency": "5.36 µM (active)"}
{"molecule": "CCCC(C)C1(CC)C(=O)NC(=S)NC1=O", "note": "(stereo unspecified)", "Potency": "9.53 µM (active)"}
{"molecule": "CCCCCCC(=O)O[C@H]1CC[C@H]2[C@@H]3CCC4CC(=O)C=C(C)[C@]4(C)[C@H]3CC[C@]12C", "note": "(stereo partly specified)", "Potency": "7.57 µM (active)"}
{"molecule": "C#CCN1CC(=O)N(COC(=O)[C@@H]2[C@@H](C=C(C)C)C2(C)C)C1=O", "Potency": "inactive"}
{"molecule": "C[C@]12C=CC(=O)C=C1CC[C@@H]1C2CC[C@]2(C)OC(=O)CCC12", "note": "(stereo partly specified)", "Potency": "inactive"}
{"molecule": "CCOC(=O)/C=C(C)/C=C/CC(C)CCCC(C)C", "note": "(stereo unspecified)", "Potency": "inactive"}
{"molecule": "CCCCCc1cc(O)c2c(c1)OC(C)(C)C1CC=C(C)CC21", "note": "(stereo unspecified)", "Potency": "1.51 µM (active)"}
{"molecule": "O=[N+]([O-])OC1CO[C@H]2C(O[N+](=O)[O-])COC12", "note": "(stereo partly specified)", "Potency": "inactive"}
{"molecule": "COC(C(=O)C(O)C(C)O)C1Cc2cc3cc(OC4CC(OC5CC(O)C(OC)C(C)O5)C(OC(C)=O)C(C)O4)c(C)c(O)c3c(O)c2C(=O)C1OC1CC(OC2CC(OC3CC(C)(O)C(OC(C)=O)C(C)O3)C(O)C(C)O2)C(O)C(C)O1", "note": "(stereo unspecified)", "Potency": "0.426 µM (active)"}
{"molecule": "C[C@@H]1CC[C@H]2[C@@H](C)C(=O)O[C@@H]3OC4(C)CC[C@@H]1C32OO4", "note": "(stereo partly specified)", "Potency": "0.003 µM (active)"}
{"molecule": "C[C@H](N)Cc1ccccc1", "Potency": "inactive"}
{"molecule": "CN(C)C1C(=O)C(C(N)=O)C(=O)C2(O)C(=O)C3C(=O)c4c(O)cccc4C(C)(O)C3C(O)C12", "note": "(stereo unspecified)", "Potency": "6.75 µM (active)"}
{"molecule": "OC[C@@H](O)[C@H]1O[C@@H]2OC(C(Cl)(Cl)Cl)O[C@H]2[C@H]1O", "note": "(stereo partly specified)", "Potency": "inactive"}
